A selection: hits, their analogues and other compounds. The true share with any hit is near 2.4%.
D2 ag-1: activates the human D2 dopamine receptor | P14416 | HEK293 T-REx D2 cells, calcium flux agonist mode | activation, % at 2 µM | 0.53% of 340,000 active | AID 485358;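 active = activation over 3 SD above normal in the single-dose calcium agonist read, cut at about 30% in these data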; also: 0% is about no effect
Target sequence (P14416 whole entry, looked up): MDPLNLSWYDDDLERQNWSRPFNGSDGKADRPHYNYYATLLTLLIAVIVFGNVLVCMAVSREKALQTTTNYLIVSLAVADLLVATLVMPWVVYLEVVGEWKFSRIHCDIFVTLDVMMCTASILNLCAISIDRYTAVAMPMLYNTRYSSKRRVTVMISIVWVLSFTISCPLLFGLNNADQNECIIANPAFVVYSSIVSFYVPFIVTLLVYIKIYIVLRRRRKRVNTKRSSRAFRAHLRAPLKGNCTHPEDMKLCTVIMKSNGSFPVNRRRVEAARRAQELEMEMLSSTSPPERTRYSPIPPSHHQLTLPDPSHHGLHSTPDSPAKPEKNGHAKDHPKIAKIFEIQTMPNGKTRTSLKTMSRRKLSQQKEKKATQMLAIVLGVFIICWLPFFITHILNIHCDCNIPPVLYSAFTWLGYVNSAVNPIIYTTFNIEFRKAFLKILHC
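Tetracycline-induced HEK293 Trex cells with D2 receptor force-coupled to calcium signaling, plated overnight at 30 C and loaded with no-wash calcium dye. Calcium flux read kinetically for 180 s after compound addition; responses flag agonists.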
D2 PAM-1: human D2 receptor positive allosteric modulation | DiscoveRx D2 beta-arrestin cells, luminescence, 90 min; 100% = 57 uM dopamine signal | potentiation, % (test concentration not listed) | 0.23% of 360,000 active; in the data active = potentiation above about 50%
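PathHunter D2 cells, attached overnight at 37 deg C, received compound in DMSO plus dopamine at EC20 (50 nM final) for 90 min at 37 deg C. Beta-arrestin recruitment was read as luminescence after 1 h with detection reagent at ambient temperature.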
D2 ag-2: human D2 receptor agonism in beta-arrestin assay; activation, % (test concentration not listed); AID 624465; P14416; DiscoveRx PathHunter D2 beta-arrestin, luminescence, 90 min; 100% = 57 uM dopamine signal; 0.084% of 360,000 active; in the data active = activation above about 40%
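DiscoveRx PathHunter D2 beta-arrestin cells (2,100/well) attached overnight, then compound-stimulated 90 min at 37 C in HBSS/10 mM HEPES/0.1% Tween-20 buffer; beta-galactosidase complementation read by luminescence after 1 h at ambient temperature. Dopamine 57 uM final (EC100) as control.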
D2 PAM-2: positively modulates the human D2 dopamine receptor allosterically | P14416 | HEK293 T-REx D2, calcium flux, EC20 dopamine potentiation | potentiation, % at 10 µM | 0.34% of 340,000 active | AID 485347;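 active = potentiation over 3 SD above the plate norm, cut at about 30% in these data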; also: 0% is about no effect
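Tetracycline-induced HEK293 T-REx cells force-coupled to calcium signalling expressed D2; compounds were pin-added after a 10 s baseline, read kinetically 180 s, then an EC20 dopamine challenge followed with a further 180 s calcium read.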
D2 antag: D2 dopamine receptor (human) antagonism | P14416 | HEK293 TREx D2 cells, calcium flux, dopamine EC80 | inhibition, % at 10 µM | 2% of 340,000 active | AID 485344; in the data active = inhibition above about 30%; inactive = below that, where a call was filed; also: 0% is about no effect
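Dopamine at EC80 is the agonist stimulus; test compounds precede it by 180 s. Calcium flux read kinetically in a force-coupled, inducible HEK293 T-REx D2 cell line.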
Starred values were filed as active, the others as inactive.

For Cc1ccc(C)c(N2N=C(C(=O)Nc3ccc(N4CCOCC4)cc3)CCC2=O)c1 the results were D2 ag-1 -0.4, D2 PAM-1 -11.4, D2 ag-2 -3.2, D2 PAM-2 0.2 and D2 antag 35.1*.
CSc1ccc(CCNC(=O)CN2C(=O)COc3ccc(S(=O)(=O)N4CCCCCC4)cc32)cc1 was read as D2 ag-1 -0.9 and D2 PAM-2 4.8.
CCOc1ccc(OCCSc2nc3ccccc3[nH]2)cc1 was read as D2 ag-1 3.0, D2 PAM-1 7.6, D2 ag-2 1.8, D2 PAM-2 32.2* and D2 antag 9.4.
Screening O=c1[nH]cnc2c1ncn2[C@@H]1C[C@@H](O)[C@H](CO)O1 returned D2 ag-1 0.6, D2 PAM-1 0.2, D2 ag-2 -5.6, D2 PAM-2 10.1 and D2 antag 38.4*.
`COc1cc(C(=S)N2CCOCC2)ccc1OC(=O)c1ccc([N+](=O)[O-])cc1[N+](=O)[O-]` gave D2 ag-1 0.5, D2 PAM-1 60.7*, D2 ag-2 59.2*, D2 PAM-2 -2.3 and D2 antag 5.5.
Screening C=CCN1C(=O)C(CC(=O)O)SC1=Nc1cccc([N+](=O)[O-])c1 (configuration not stated) returned D2 ag-1 0.2, D2 PAM-1 -7.8, D2 ag-2 -3.9, D2 PAM-2 9.7 and D2 antag -14.2.
`O=C1C2C3CCC(O3)C2C(=O)N1c1cc(OCC(F)F)cc([N+](=O)[O-])c1` (configuration not stated) gave D2 ag-1 0.2, D2 PAM-1 -22.8, D2 ag-2 -5.1, D2 PAM-2 -4.1 and D2 antag 34.8*.
`O=C1OC2(c3ccccc31)c1cc(I)c(O)c(I)c1Oc1c2cc(I)c(O)c1I` gave D2 ag-1 104.9*, D2 PAM-2 -16.9 and D2 antag 53.3*.
`CCC(C(=O)OCC(=O)Nc1c(C)nn(-c2ccccc2)c1C)c1ccccc1` (configuration not stated) gave D2 ag-1 -0.2, D2 PAM-1 3.5, D2 ag-2 -0.4, D2 PAM-2 3.3 and D2 antag 18.4.
`CN(C)S(=O)(=O)c1ccc(NC(=O)CN2CCC(Cc3ccccc3)CC2)cc1` gave D2 ag-1 2.4, D2 PAM-1 -3.1, D2 ag-2 -2.5, D2 PAM-2 -5.6 and D2 antag -1.0.
Screening O=C(Nc1cccc(-c2ccc(N3CCOCC3)nn2)c1)c1ccc(Cl)cc1 returned D2 ag-1 0.0, D2 PAM-1 20.3, D2 ag-2 0.5, D2 PAM-2 -15.2 and D2 antag 30.6*.
Screening COc1cc(/C=C(\C#N)c2nc3ccccc3[nH]2)ccc1OCc1cccc(C(F)(F)F)c1 returned D2 ag-1 0.5 and D2 PAM-2 9.9.
Cn1c(-c2ccc(Br)cc2)cnc1NCc1cccnc1 was read as D2 ag-1 -0.2, D2 PAM-1 -29.0, D2 ag-2 -4.8, D2 PAM-2 13.8 and D2 antag 42.9*.
`Cc1ccc(S(=O)(=O)NC(=O)NN2CCCCCC2)cc1` gave D2 ag-1 1.9, D2 PAM-1 -12.2, D2 ag-2 -4.6, D2 PAM-2 3.5 and D2 antag 34.4*.
For COc1ccc(CCN(C)C(=O)CCNS(=O)(=O)c2ccccc2C(F)(F)F)cc1OC the results were D2 ag-1 0.1, D2 PAM-1 6.1, D2 ag-2 -1.1, D2 PAM-2 6.6 and D2 antag 34.7*.
CCCOc1cc(N)ccc1C(=O)OCCN(CC)CC was read as D2 ag-1 -0.1, D2 PAM-1 -20.7, D2 ag-2 -5.4, D2 PAM-2 3.7 and D2 antag -5.6.
Screening COc1cccc(-c2noc(N)c2C#N)c1 returned D2 ag-1 -0.1, D2 PAM-1 inconclusive, D2 ag-2 inconclusive, D2 PAM-2 2.7 and D2 antag -1.1.
For CCCC(=O)Nc1ccc2oc(-c3cccnc3)nc2c1 the results were D2 ag-1 -0.8, D2 PAM-1 inconclusive, D2 ag-2 -2.5, D2 PAM-2 13.2 and D2 antag 31.9*.
O=C(c1cc2ccccc2oc1=O)N1CCN(c2ccc(Cl)cc2)CC1 was read as D2 ag-1 0.7 and D2 PAM-2 10.9.
Cc1cc(C)n2nc(C(=O)OCC(=O)Nc3ccc(Cl)cc3)nc2n1 was read as D2 PAM-1 0.0 and D2 ag-2 0.6.
CCOc1ccccc1N1CCN(Cc2cc3c(cc2[N+](=O)[O-])OCO3)CC1 was read as D2 ag-1 0.7, D2 PAM-1 -24.6, D2 ag-2 -0.4, D2 PAM-2 -15.0 and D2 antag 59.6*.
For CCN1CCN(Cc2ccc(OC)c(OCc3ccccc3)c2)CC1 the results were D2 ag-1 0.3, D2 PAM-1 -14.5, D2 ag-2 -1.5, D2 PAM-2 -18.6 and D2 antag 0.0.
Screening COc1ccc(-c2cc(C(F)(F)F)nc(SCC(=O)NCCc3ccc(OC)c(OC)c3)n2)cc1 returned D2 ag-1 -0.2 and D2 PAM-2 2.5.
For N#C/C(=C/c1ccncc1)c1nc2ccccc2s1 the results were D2 ag-1 30.2*, D2 PAM-1 -6.9, D2 ag-2 7.6, D2 PAM-2 -1.7 and D2 antag 4.0.
O=C(c1ccc([N+](=O)[O-])o1)N1CCN(c2nc3c(Cl)cccc3s2)CC1 was read as D2 ag-1 0.1, D2 PAM-1 69.4*, D2 ag-2 10.2, D2 PAM-2 2.5 and D2 antag 0.1.
`CCc1ccc(OCC(=O)Nc2cc3oc4ccccc4c3cc2OC)c(Br)c1` gave D2 ag-1 -0.2 and D2 PAM-2 4.4.
Screening Cn1c(CN2CCCC2)nc2cc(NS(=O)(=O)c3ccc(Cl)cc3)ccc21 returned D2 ag-1 2.9, D2 PAM-1 -47.4, D2 ag-2 -2.9, D2 PAM-2 -16.7 and D2 antag 68.6*.
`CC(NC(=O)CCNC(=O)c1ccccc1Cl)c1ccc(-n2ccnc2)cc1` (configuration not stated) gave D2 ag-1 -0.2, D2 PAM-1 -1.0, D2 ag-2 -0.8, D2 PAM-2 -3.7 and D2 antag -26.4.
`Cc1ccccc1N1CCN(Cc2cc3c(cc2[N+](=O)[O-])OCO3)CC1` gave D2 ag-1 0.3, D2 PAM-1 -40.6, D2 ag-2 4.7, D2 PAM-2 -0.1 and D2 antag -20.2.
CN(c1ccc(C(=O)Nc2ccc3c(c2)OCO3)cc1)S(C)(=O)=O was read as D2 ag-1 0.3, D2 PAM-1 -13.4, D2 ag-2 -4.0, D2 PAM-2 -2.7 and D2 antag -0.5.
`CC(=O)c1cccc(NC(=O)c2ccc(CN3CCc4ccccc4C3)cc2)c1` gave D2 ag-1 6.9, D2 PAM-1 -3.6, D2 ag-2 -8.5, D2 PAM-2 -31.8 and D2 antag 18.9.
`Oc1ccc2nnc3c(Br)cnn3c2c1` gave D2 ag-1 52.9*, D2 PAM-1 11.6, D2 ag-2 inconclusive, D2 PAM-2 5.7 and D2 antag -8.8.
